Assay results: PubChem BioAssay (NCATS)
Values joined by “and” are separate entries in the source; they are usually repeats but may differ in a detail not shown here. Equal values may be shown once. Active and inactive are the calls of the source. Calls come from the whole dose curve; as a rule, active = well fitted activation curve with a large enough effect; inconclusive = small, poorly fitted or top-dose-only effect; inactive = no such curve, though single readings can be large or run the other way.

Molecular target: Cytochrome P450 3A4 (Homo sapiens) (UniProt P08684)
Sequence (P08684 whole entry, looked up): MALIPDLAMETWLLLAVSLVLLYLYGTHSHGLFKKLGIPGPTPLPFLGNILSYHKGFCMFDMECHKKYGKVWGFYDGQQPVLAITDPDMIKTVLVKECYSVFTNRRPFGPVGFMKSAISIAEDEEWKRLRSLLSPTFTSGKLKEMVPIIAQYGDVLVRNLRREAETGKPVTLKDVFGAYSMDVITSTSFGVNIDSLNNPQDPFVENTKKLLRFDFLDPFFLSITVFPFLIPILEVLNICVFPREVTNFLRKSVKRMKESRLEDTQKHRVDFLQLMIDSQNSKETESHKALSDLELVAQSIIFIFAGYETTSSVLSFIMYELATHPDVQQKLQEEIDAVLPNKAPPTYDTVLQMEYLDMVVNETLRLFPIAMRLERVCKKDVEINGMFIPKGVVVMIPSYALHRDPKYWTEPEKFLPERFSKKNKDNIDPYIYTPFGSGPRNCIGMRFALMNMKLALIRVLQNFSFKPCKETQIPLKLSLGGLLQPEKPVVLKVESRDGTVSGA
Test: qHTS Assay for Activators of Cytochrome P450 3A4 (AID 885); note: nearly all actives have a fitted effect of over 65% in size
Conditions: recombinant CYP3A4, Luciferin-PPXE luminescence, 60 min; series mostly up to 57.1 µM; activity change, positive = activation: at the top concentration
How it was run: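 20nM CYP3A4 + 25uM Luciferin-PPXE (=KM), 200mM KPO4; cpd 10 min RT; NADPH regen, 60 min RT; stop w/ detection buffer, 20 min; luminescence. Normalized to 57 uM ketoconazole.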

Activity change, positive = activation, inactive:
c1ccc(C2[C@H]3CN(CC4CCCCC4)[C@H](c4ccccc4)C34CC2(c2ccccc2)C4)cc1 (stereo not given in full) -41.7%, Cc1ccc(S(=O)(=O)N[C@H]2COC(=O)[C@H](C)COC(=O)[C@H](C)NC(=O)C/C=C\[C@H]2C)cc1 -41.3% [at 11.4 µM], CC(=O)OC[C@@H]1O[C@@H](O/N=C2/C[C@@H](O)[C@@H](O)[C@@H]3[C@@H]4C(=O)N(Cc5ccc6c(c5)OCO6)C(=O)[C@H]4CC[C@@H]23)[C@H](OC(C)=O)[C@H](OC(C)=O)[C@@H]1OC(C)=O -36.6% [at 11.4 µM], C#CCCCO/N=C1/C[C@@H](O)[C@@H](O)[C@@H]2[C@@H]3C(=O)N(CCC(=O)OCC)C(=O)[C@H]3CC[C@H]12 -51% [at 11.4 µM], COC(=O)NC(/C(C(=O)OC)=C(\C)NCc1ccccc1)c1cccs1 (stereo not given) -35.9% [at 11.4 µM], COC(=O)c1cccc(C23CC4(C2)[C@H](CN(Cc2ccc(-c5ccccc5)cc2)[C@@H]4c2ccccc2)C3c2ccccc2)c1 (stereo not given in full) -42.7%, CO[C@H]1COC(=O)C/C=C\[C@@H](C)COC(=O)[C@@H](CCSC)NC(=O)C/C=C\[C@@H]1C -36.9% [at 11.4 µM] and -35.4% [at 11.4 µM], O=C1[C@H]2[C@H]3[C@H](O)[C@H](O)C/C(=N/OC[C@@H](O)COCc4ccco4)[C@H]3CC[C@@H]2C(=O)N1c1cccc(Oc2ccccc2)c1 -40.2% [at 11.4 µM], COC(=O)C/C=C\[C@@H](C)[C@@H](CO)NS(=O)(=O)c1ccc(C)cc1 -37.6% [at 11.4 µM], CCC1=C2CC[C@H]3C(=O)N(c4ccccc4)C(=O)[C@H]3[C@H]2[C@@]2(C)C(=O)N(CC(=O)OC)C(=O)N2C1=O -54.5%, CCC1=C(OC(=O)N(CC)CC)N2C(=O)OC(=NCCOC)[C@]2(C)[C@H]2C1=CC[C@H]1C(=O)NC(=O)[C@H]12 -54.3%, CN1C[C@@H]2C(c3ccccc3)C3(c4ccc(C#N)cc4)CC2(C3)[C@H]1c1ccccc1 (stereo not given in full) -56.9%, C#CCCCO/N=C1/C[C@@H](O)[C@@H](O)[C@@H]2[C@@H]3C(=O)N(CCC(=O)OCC)C(=O)[C@H]3CC[C@@H]12 -45.7% [at 11.4 µM], COC(=O)c1ccc(C23CC4(C2)[C@H](CN(Cc2ccc(C(F)(F)F)cc2)[C@@H]4c2ccccc2)C3c2ccccc2)cc1 (stereo not given in full) -48.5%, N#Cc1ccc(C23CC4(C2)[C@H](CN(CC2CCCCC2)[C@@H]4c2ccccc2)C3c2ccc(Cl)nc2)cc1 (stereo not given in full) -51%, CO[C@@H]1COC(=O)C/C=C\[C@@H](C)COC(=O)[C@H](Cc2ccccc2)NC(=O)C/C=C\[C@H]1C -39.1% [at 11.4 µM], COC(=O)[C@@H]1C[C@H]2CC[C@H](O)C[C@H]2N1Cc1ccc(-c2ccccc2)cc1 -46.3%, FC(F)(F)c1ccc(CN2C[C@@H]3C(c4ccc(Cl)nc4)C4(c5ccccc5)CC3(C4)[C@H]2c2ccccc2)cc1 (stereo not given in full) -45.7%, COC(=O)[C@@H]1C[C@@H]2CC[C@@H](O)C[C@@H]2N1Cc1ccc(C)s1 -55.4%, COC(=O)CN=C1OC(=O)N2C(=O)C3=C4C(C[C@H]5C(=O)N(c6ccccc6)C(=O)[C@H]5[C@H]4[C@@]12Cc1ccccc1)[C@H]1C(=O)N(c2ccccc2)C(=O)[C@H]1[C@H]3C (stereo not given in full) -56.9%, Cc1cc2c(nc1C)CCCN2C[C@H](C)O/N=C1/[C@H]2O[C@@H]2[C@@H](O)[C@H]2[C@H]1CCn1c(=O)n(-c3ccccc3)c(=O)n12 -35.6% [at 11.4 µM], COc1ccc(COC(=O)N/N=C2/C[C@@H](O)[C@@H](O)[C@@H]3[C@H]4C(=O)N(c5ccc(F)cc5F)C(=O)[C@@H]4CC[C@@H]23)cc1 -42.8% [at 11.4 µM], CO[C@@H]1COC(=O)[C@H]2CCCN2C(=O)[C@@H](C)COC(=O)[C@H](COCc2ccccc2)NC(=O)C/C=C\[C@H]1C -38.2% [at 11.4 µM], CO[C@H]1COC(=O)[C@H]2CCCN2C(=O)C/C=C\[C@@H](C)[C@H](OC)COC(=O)[C@@H](OCc2ccccc2)/C=C\[C@@H]1C -30.9% [at 11.4 µM], Cn1c(N)c(C(=O)COC(=O)c2cc(C3CC3)nc3ccccc23)c(=O)n(Cc2ccccc2)c1=O -53%, CCc1cc2c(nc1CC)CCN(CC/C(C)=N/OC[C@H]1O[C@H](c3ccccc3)C=C[C@@H]1Oc1ccc(OC)cc1)C2 -51.8% [at 11.4 µM], Cc1ccc(S(=O)(=O)N[C@H]2COC(=O)CC=C[C@@H](C)[C@H]3C=C[C@H](O)[C@@H](COC(=O)CC=C[C@H]2C)O3)cc1 -86.3% [at 11.4 µM], O=C(O)c1sccc1S(=O)(=O)Nc1ccc(Cl)cc1 -30.3%, COC(=O)c1cccc(C23CC4(C2)[C@H](CN(Cc2ccc(C(F)(F)F)cc2)[C@@H]4c2ccccc2)C3c2ccc(Cl)nc2)c1 (stereo not given in full) -32.7%, CCC1=C2CC[C@H]3C(=O)NC(=O)[C@H]3[C@H]2[C@@]2(Cc3ccccc3)C(=NCC(=O)OC)OC(=O)N2C1=O -56.7%, N#Cc1ccc(C23CC4(C2)[C@H](CN(Cc2ccc(C(F)(F)F)cc2)[C@@H]4c2ccccc2)C3c2ccccc2)cc1 (stereo not given in full) -57.8%, O=C1[C@H]2O[C@@H]2[C@@H](O)[C@H]2[C@H]1CCn1c(=O)n(Cc3cc4c(cc3Cl)OCO4)c(=O)n12 -36.7% [at 11.4 µM], CN1C[C@@H]2C(c3ccc(Cl)nc3)C3(c4ccc(C#N)cc4)CC2(C3)[C@H]1c1ccccc1 (stereo not given in full) -44.9%, CCc1cc2c(nc1CC)CCN(CC/C(C)=N/OC[C@@H](C)[C@H](OCc1ccccc1)C(C)C)C2 -34.8% [at 11.4 µM], COc1ccc(O[C@H]2C=C[C@@H](c3ccccc3)O[C@H]2CO/N=C(/C)CCC(=O)OC[C@@H]2O[C@H](C#Cc3ccccc3)C=C[C@@H]2Oc2ccc(C)cc2)cc1 -52.7% [at 11.4 µM], CCC1=C(OC(=O)N(CC)CC)N2C(=O)OC(=NCC(=O)OC)[C@]2(C)[C@H]2C1=CC[C@H]1C(=O)N(CC)C(=O)[C@H]12 -79.2%, CO[C@H]1COC(=O)[C@H](C)COC(=O)[C@@H](Cc2ccccc2)NC(=O)C/C=C\[C@H]1C -39.6% [at 11.4 µM], CCCNC(=O)OC[C@H]1O[C@@H](CCO/N=C2/[C@H]3O[C@@H]3[C@@H](O)[C@H]3[C@H]2CCn2c(=O)n(-c4ccccc4)c(=O)n23)C=C[C@@H]1Oc1ccc(OC)cc1 -85.3% [at 11.4 µM], CC(C)CO/N=C1/C[C@@H](O)[C@@H](O)[C@@H]2[C@@H]3C(=O)N(Cc4ccccc4)C(=O)[C@H]3CC[C@H]12 -30.2% [at 11.4 µM], COC(=O)N1[C@H](C)C=C[C@]1(Cc1ccccc1)C(=O)NCc1ccc(N(C)C)cc1 -57.2%
